Hit rate of the full screen: of about 10,000 compounds, about 320 (3.2%) were called active. What follows is part of a selection rich in actives, with near analogues and random picks from the rest. A number with no mark means an inactive call. Cut-off read from the data, not from the text of the source: active = CPE inhibition mostly above about 9.1% (no sharp cut-off); inactive = mostly below about 7.2%.
Assay: antivirals protecting cells from dengue CPE – CPE readout, HTS (AID 540333)
Details: Dengue virus CPE inhibition in host cells, at 20 µM; active compounds read high

Structure (SMILES)	CPE inhibition
COc1cc(/C=N/NS(=O)(=O)c2ccccc2)ccc1OS(=O)(=O)c1ccc(C)cc1	0.62%
COc1ccc(NS(=O)(=O)c2ccc(OC)c(NC(=O)CCC3CCCCC3)c2)cc1	0.695%
CCN(Cc1ccccc1)c1ccc(/C=N/NC(=S)NC(C)C)cc1	30.1% (active)
CNC(=S)N(Cc1cccs1)Cc1cc2cc(OC)ccc2[nH]c1=O	inactive
O=C1NC(=O)C(CC(=O)N(Cc2cccs2)C2(C(=O)NC3CCCC3)CCCCC2)N1 (stereo not drawn)	0.025%
Cc1ccc2[nH]c(=O)c(CN(Cc3cccs3)C(=S)NCC3CCCO3)cc2c1 (stereo not drawn)	0.245%
COCCNC(=O)c1onc(CSc2ccc(F)c(F)c2)c1C(=O)NCCOC	inactive
COc1ccccc1NC(=O)c1ccc(NS(=O)(=O)c2ccc(F)c(Cl)c2)cc1	inactive
COC(=O)c1ccccc1NC(=S)N(Cc1ccc2c(c1)OCO2)Cc1cc2ccc(OC)cc2[nH]c1=O	23.8% (active)
Cc1ccccc1Nc1nc(N)nc(COC(=O)c2ccc(O)cc2)n1	inactive
O=C(Nc1cccc(Cl)c1)Nc1cc(S(=O)(=O)N2CCOCC2)ccc1N1CCCC1	8.49%
c1nc(N2CCC3(CC2)OCCO3)c2[nH]cnc2n1	inactive
N#CC1=C(N)Oc2cc(O)c(C=Nc3ccccc3)cc2C1c1ccccc1 (stereo not drawn)	5.12%
CC(C)COP(=O)(c1ccc(N(C)C)cc1)C(Nc1ccccc1)c1cccnc1 (stereo not drawn)	0.73%
O=C(CSc1nnc(SCc2cccc3ccccc23)s1)N/N=C/c1c[nH]c2ccccc12	23.8% (active)
Cc1c(C)c2ccc(OS(C)(=O)=O)cc2oc1=O	0.305%
O=[N+]([O-])c1ccc2nc(-c3ccccc3)cc(-c3ccccc3)c2c1	1.14%
Cc1cc(Br)ccc1SCC(=O)OCC(=O)NC(C)c1ccccc1 (stereo not drawn)	0.13%
O=C(COC(=O)CC(c1ccccc1)c1ccccc1)Nc1cccc(F)c1	inactive
COC(=O)[C@@]1(Cc2ccc(F)cc2)[C@H]2c3cc(C(=O)N(C)C)n(C[C@H](O)CO)c3C[C@H]2CN1C(=O)c1ccccc1	0.25%
CCCCNC(=O)c1onc(CSc2cccc(OC)c2)c1C(=O)O	inactive
Cc1ccc(C)c(NC(=S)N(C)CCc2ccccn2)c1	inactive
COC(=O)c1c(NC(=O)CN2C(=O)NC(CCc3ccccc3)C2=O)sc2c1CCCCC2 (stereo not drawn)	25.6% (active)
COc1cccc(NC(=S)NNC(=O)Cn2nc(C(F)(F)F)cc2C)c1	inactive

Structure (SMILES)	CPE inhibition
CCCn1c(SC(C(=O)Nc2cccc(OC)c2)c2ccccc2)nc2ccccc2c1=O (stereo not drawn)	0.175%
COc1ccccc1-c1nnc(NC(=O)C2=COCCO2)o1	0.3%
O=C(O)CCCCCn1c(O)c(C=C2N=c3ccccc3=N2)sc1=S	11.8% (active)
Nn1cnc2c(c1=O)C1(CCCCC1)Cc1ccccc1-2	0.27%
CCOC(=O)C1=C(C)NC(=O)C1CC(=O)O (stereo not drawn)	inactive
CCOC(=O)N(NC(=O)C(O)(c1ccccc1)c1ccccc1)c1ccccc1	2.6%
Cn1cc(C(=O)N2CCc3ccccc32)cn1	inactive
S=C(Nc1ccc(Br)cc1)NC1CCCCC1	4.99%
Cc1ccc(C(=O)c2ccccc2C(=O)OCC(=O)NCCc2ccc(Cl)cc2Cl)cc1	22.8% (active)
COc1cc2c(cc1OC)CN(C(=S)Nc1c(C)cccc1C)CC2	inactive
CCc1ccc(-c2nc(NC(=O)c3ccc(OCC(=O)Nc4ccc(F)cc4)c(OC)c3)sc2C)cc1	0.375%
CC(C)(C)c1ccc(C(=O)NCc2nnc(SCC(=O)N3CCCc4ccccc43)n2-c2ccccc2)cc1	5.59%
CC(NC(=S)N1CCOCC1)c1ccccc1 (stereo not drawn)	inactive
COC(=O)c1ccccc1NC(=O)C1CCCO1 (stereo not drawn)	3.31%
COC(=O)c1ccc(CNC(=O)COC(=O)C23CC4CC(CC(C4)C2)C3)cc1	inactive
N#Cc1c(-c2ccccc2)nc(SCC(=O)Nc2ccccc2)[nH]c1=O	inactive
Cc1ccc(NC(=O)C(c2ccc(Cl)cc2Cl)N2CCCC2)cc1 (stereo not drawn)	11.5% (active)
Cc1ccc(C2(CCN)CCOC(C(C)C)C2)cc1 (stereo not drawn)	7.74% (active)
O=C(COC(=O)CNS(=O)(=O)c1ccc2ccccc2c1)Nc1ccccc1Sc1ccccc1	inactive
COc1cccc(NC(=O)CCC(=O)Nc2cccc(OC)c2)c1	0.18%
c1ccc(NCc2nc3ccccc3n2CCOc2ccccc2)cc1	0.715%
C=CCN1C(=O)S/C(=C/c2ccc(Sc3nc4ccccc4[nH]3)o2)C1=O	12.1% (active)
CCn1c(C)nc2cc(C(=O)NNC(=S)Nc3ccc(Cl)cc3Cl)ccc21	inactive
COc1ccccc1NC(=O)c1c(Nc2ccccc2F)sc(C(=O)Nc2cccc(Cl)c2)c1N	17.3% (active)

Structure (SMILES)	CPE inhibition
COc1cc(C(=O)Nc2nc(-c3ccc(Cl)cc3)c(C)s2)ccc1OCC(=O)Nc1ccc(F)cc1	6.33%
COc1ccc(C2CC(c3ccccc3)=NN2C(=O)CSc2ncccn2)cc1 (stereo not drawn)	0.205%
COc1ccc(CN(C)C2c3ccccc3-c3ccccc32)cc1	1.16%
COc1cc(/C=C2/C(=O)NN(c3ccc(Cl)cc3)C2=O)ccc1OC(=O)c1ccco1	8.14% (active)
CCSc1nc2ccccc2n1C(=O)c1ccc(S(=O)(=O)N2CCCCCC2)cc1	0.17%
COc1cccc(-c2c(-c3cc(OC)cc(OC)c3)n(C)c3ccc(Br)cc23)c1	1.34%
COC(=O)c1sccc1N/N=C/c1cccc(OC)c1O	2.21%
CC(=O)c1ccc(NC(=O)/C=C/c2ccc(C)cc2)cc1	4.66%
COC(=O)C1=NN[C@H](C(=O)OC(C)(C)C)[C@H]1c1ccccc1	inactive
CSCCC(NC(=O)c1ccc(Cl)cc1)C(=O)OCC(=O)Nc1cc(Cl)ccc1C (stereo not drawn)	0.1%
O=C(c1cccs1)N1N=C(c2ccccc2)CC1c1ccc(O)cc1 (stereo not drawn)	30.5% (active)
Cc1cc(C)nc(N/N=C/C2=C(N3CCOCC3)C(=C\c3ccc(Cl)cc3)/CC2)n1	15.6% (active)
COC(=O)c1ccc(CNC(=O)COC(=O)CC23CC4CC(CC(Br)(C4)C2)C3)cc1	inactive
Cc1ccc(NC(=O)CSc2nc(N)c3c4c(sc3n2)CSC(C)(C)C4)cc1	16.2% (active)
CC(C)CN(CC(C)C)C(=O)CCCC(=O)N(CC(C)C)CC(C)C	inactive
CCC(=O)Nc1ccc(NC(=O)/C=C/c2ccc(Cl)cc2)cc1	21.6% (active)
C=CCNC(=O)c1c(CSc2ccc(Cl)cc2)noc1C(=O)NCc1ccccc1	11.2% (active)
Cn1c(C=O)c(C#CC(C)(C)O)c2ccccc21	4.96%
CC1(C)C(C=C(Cl)Cl)C1C(=O)N(Cc1cccc(Cl)c1)C1CCS(=O)(=O)C1 (stereo not drawn)	0.525%
Cc1ccc(NC(=O)OCCN2CCN(S(=O)(=O)c3ccc(C)cc3)CCC2=O)cc1	0.55%
O=C(COC(=O)c1c(Cl)ccc(Cl)c1Cl)NC(=O)NCc1ccccc1	0.78%
CCOc1ccc(NCc2nnc(SCC(=O)Nc3nc(-c4ccccc4)cs3)n2-c2ccccc2)cc1	0.01%
O=C(CSc1nc2ccccc2s1)Nc1cc(S(=O)(=O)N2CCOCC2)ccc1O	inactive
N#Cc1c(-c2ccc(Cl)cc2)c(C#N)c(=O)n(N)c1N	0.43%

Structure (SMILES)	CPE inhibition
CCOC(=O)c1cc(-c2ccccc2)sc1NC(=O)C(C)C	0.57%
Cc1c(Cl)cccc1NC(=S)NCc1cccn1C	0.255%
CSCCC(NS(=O)(=O)c1ccc(Cl)cc1)C(=O)OCc1cccc(Cl)c1 (stereo not drawn)	12% (active)
Cc1ccc(-c2nn(-c3ccccc3)cc2/C=C/C(=O)Nc2nccs2)cc1	3.35%
CN(C(=O)CSc1nc(N)c2c3c(sc2n1)CSC(C)(C)C3)c1ccccc1	9.8%
CCn1c(C)cs/c1=N\C(=S)Nc1ccccc1C	0.08%
C/C(=N\NC(=O)COc1ccc(C(C)(C)C)cc1)c1ccc(-n2ccnc2)cc1	10.2% (active)
COc1cc(/C=C(\C#N)C(=O)NC2CCCCC2C)ccc1OS(=O)(=O)c1ccc(C)cc1 (stereo not drawn)	inactive
COc1ccc(CN2C(=O)C(Cc3ccccc3)Nc3ncnc(N4CCCCC4)c32)cc1 (stereo not drawn)	2.1%
Cc1cccc(-n2c(SCC(=O)Nc3ncc(Cl)cc3Cl)nc3ccccc32)c1	13.7% (active)
N#Cc1ccc(C23CC4(C2)[C@H](CN(P(=O)(c2ccccc2)c2ccccc2)[C@@H]4c2ccccc2)C3c2ccc(Cl)nc2)cc1 (stereo partly drawn)	18.1% (active)
COc1ccc(CN2C(=O)/C(=C/c3ccncc3)SC2=S)cc1	inactive
COCCCN(C(=S)Nc1cc(Cl)cc(Cl)c1)C(C)c1ccncc1 (stereo not drawn)	16.4% (active)
Cc1nc2sc(C(c3ccc(F)cc3)N3CCN(C(=O)c4ccco4)CC3)c(O)n2n1 (stereo not drawn)	0.39%
CCOC(=O)c1ccc(NC(=O)c2c(N)n(Cc3ccccc3)c(=O)[nH]c2=O)cc1	inactive
COc1ccc(NS(=O)(=O)c2ccc(N3CCOCC3)c(NC(=O)c3ccc(OC)cc3)c2)cc1	inactive
CC1CCC(=O)N(CCSc2ccccc2)CC1 (stereo not drawn)	0.29%
O=C(N/N=C/c1ccc(Sc2nc3ccccc3[nH]2)o1)c1ccncc1	1.17%
C=CCNC(=O)c1cc(Cl)ccc1[N+](=O)[O-]	inactive
CCCOP(=O)(c1ccc(N(C)C)cc1)C(Nc1ccccc1)c1ccc(N(C)C)cc1 (stereo not drawn)	0.64%
O=C(CNC1=NCCC1)c1ccc(Cl)cc1	0.59%

Reference: PubChem BioAssay AID540333 (Southern Research Specialized Biocontainment Screening …, 2011)
